Screening results as filed in PubChem.
Sampled rows, rich in hits. Any-hit rate of the full collection: about 1.5%.
IDE cell activ: human IDE activators in live cells, primary screen, fluorescence polarization, HEK cells, FAbeta-B substrate | Insulin-degrading enzyme (Homo sapiens), P14735 | FAbeta-B cleavage; 0% vehicle, 100% cell-free pure enzyme wells | activation, % at 5.96 µM | 0.073% of 340,000 active | AID 493087, 2011;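 active = activation above the mean of all tested compounds plus 3 SD, set per screening campaign, cut at about 17% in these data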
Cardiac RTF inh: cardiac RTF calcium sensitivity inhibitors, primary screen, biochemical, IANBD-TnC fluorescence, EC70 calcium; Troponin I, cardiac muscle (Homo sapiens) + Troponin T, cardiac muscle (Homo sapiens) + …; IANBD-labeled cardiac RTF, Ca2+ fluorescence; inhibition, % at 7.15 µM; 0.12% of 340,000 active; AID 493244, 2011;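 active = inhibition above the mean inhibition of all tested compounds plus 3 SD, cut at about 17% in these data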;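 note: assay run at fixed EC70 calcium of 1.6 mM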
CRFBP-R2 agonist: agonists of CRF-BP/CRF-R2 complex, primary screen, cell-based, HEK293, calcium dye fluorescence, uHTS. CRF-binding protein / CRF receptor 2 complex (human). AID 588473, 2011. 0.46% of 350,000 active. activation, % at 13.2 µM. calcium dye fluorescence (FLIPR); percent of saturating CRF peptide response;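 active = activation of at least 50%, plus an integration ratio under a set limit after plate pattern correction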;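 note: plate controls were neutral control wells without compound for no effect and CRF at EC100 for full effect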
CRFBP-R2 block: antagonists of CRF-BP/CRF-R2 complex, primary screen, cell-based, HEK293, calcium dye fluorescence, uHTS | AID 588475, 2011 | inhibition, % at 11.8 µM | 0.59% of 350,000 active | CRF-induced calcium fluorescence;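 active = inhibition of the ligand-induced calcium signal above about 50% at the single tested concentration, limit read from the data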
IDE inh: human IDE inhibitors in live cells, primary screen, fluorescence polarization, HEK cells, FAbetaB substrate. Insulin-degrading enzyme (Homo sapiens), P14735. FAbetaB cleavage. inhibition, % at 5.59 µM. 0.41% of 320,000 active. AID 434962, 2010;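 active = percent inhibition above the average of all tested compounds plus 3 SD, set per screening campaign, cut at about 16% in these data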;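 note: IDE supplied by intact live HEK cells; FP after avidin binding of uncleaved biotin substrate so inhibition keeps polarization high; 0% = DMSO wells and 100% = 60 µM reference IDE inhibitor Ii1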
cardiac RTF act: cardiac RTF calcium sensitivity activators, primary screen, biochemical, IANBD-TnC fluorescence, EC20 calcium | Troponin I, cardiac muscle (Homo sapiens) + Troponin T, cardiac muscle (Homo sapiens) + … | 0.24% of 340,000 active | IANBD-labeled TnC RTF fluorescence at EC20 calcium; 0% EC20 calcium, 100% full calcium | AID 493008, 2010 | activation, % at 7.2 µM;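 active = activation above the mean over all tested compounds plus 3 SD, cut at about 30% in these data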;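 note: rise in fluorescence read as greater calcium sensitivity of cardiac thin filaments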
IDE inh confirm: human IDE inhibitors in live cells, confirmation, fluorescence polarization, HEK cells, FAbetaB substrate. shares compounds with IDE inh. FAbetaB cleavage. inhibition, % at 5.59 µM. 51% of 1,200 active. AID 435028, 2010;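 active = mean inhibition across triplicate wells above the cutoff set by the earlier primary insulin-degrading enzyme screen, cut at about 16% in these data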;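 note: 0% = DMSO wells and 100% = 60 µM reference IDE inhibitor Ii1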
HEK293 tox: cytotoxicity in HEK cells, cytotoxicity control for IDE inhibitor project, cell-based, luminescence | shares compounds with IDE inh | HEK293 cytotoxicity, ATP luminescence | inhibition, % at 5.59 µM | 28% of 1,200 active | AID 449730, 2010; in the data active = inhibition above about 22%;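 note: 0% = vehicle wells and 100% = reference cytotoxic drug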
IDE FP artifact: fluorescent or optically active artefacts, dose response, artefact control for IDE inhibitor project, biochemical, fluorescence polarization | IC50, µM | shares compounds with IDE inh | AID 588718, 2011 | FP counterscreen for fluorescent artifacts, IDE probe project | 30 tested, under 10 active; call rule not given here
Starred values were filed as active, the others as inactive; i = inactive; x = no result shown.

SMILES	IDE cell activ	Cardiac RTF inh	CRFBP-R2 agonist	CRFBP-R2 block	IDE inh	cardiac RTF act	IDE inh confirm	HEK293 tox	others
CC(=O)Oc1ccc(/C=C2/Oc3ccccc3C2=O)cc1	-47	-3	7	-18	28*	7	66*	21
Cc1cccc2[nH]c3c(N4CCN(C(=O)c5ccco5)CC4)ncnc3c12	-20	1	0	18	30*	-3	12	9
C/C(=N\Nc1ncnc2sc(C)c(C)c12)c1ccccn1	-16	-15	64*	-139	48*	-2	36*	118*
CN1/C(=C\C=C2/SC(=S)NC2=O)C(C)(C)c2ccccc21	-132	i	164*	-144	116*	344*	152*	38*
CC(C)(CNC(=O)Cc1ccc(Cl)cc1Cl)N1CCCCC1	5	-32	0	-4	-3	-2	x	x
COc1ccccc1N1CCN(C(=O)/C=C/c2ccccc2)CC1	1	-17	-1	-25	-3	-5	x	x
COc1ccccc1NC(=O)C(C)OC(=O)CCCc1c[nH]c2ccccc12 (centres undefined)	7	-1	0	5	-1	-10	x	x
COc1cccc(-c2nnc(SCc3nc4ccccc4[nH]3)n2Cc2ccco2)c1	x	x	x	x	x	x	x	x	IDE FP artifact=>55
COc1cccc(CN2CCN(C(=O)c3ccco3)CC2)c1	3	-7	1	11	6	0	x	x
CC1(C)CC(=O)C/C(=N/NC(=O)c2ccc(-c3ccccc3)cc2)C1	-11	-6	0	-16	18*	-3	14	5
O=C(c1ccc(Cl)cc1)N1CCN(c2ccc([N+](=O)[O-])c(NCc3cccnc3)c2)CC1	9	-5	-3	3	-8	1	x	x
CC(C)CC(C)N1CCC(n2nccc2NC(=O)CCc2ccccc2)CC1 (centres undefined)	7	1	1	0	4	-5	x	x
CSc1cccc(N2CC(C(=O)Nc3ccccc3N3CCCC3)CC2=O)c1 (centres undefined)	-4	-9	-2	-9	16*	0	6	7
CC(=O)NN1C(=O)/C(=C\c2ccc(O)cc2)SC1=S	-73	-19	48	-5	36*	24	89*	8
COc1ccc(C(C(=O)NC2CCCC2)N(C(=O)c2ccoc2C)c2ccccc2)cc1 (centres undefined)	2	-3	0	1	-4	-5	x	x
Cn1c2ccccc2c2cc(/C=N/NC(=O)c3ccc(O)cc3O)ccc21	-2	-14	-1	-9	1	-4	x	x
Brc1ccc2[nH]c3c(NCc4ccccn4)ncnc3c2c1	x	x	1	-15	64*	x	38*	22*
CCCC(=O)N1CCN(c2nc3ccc(CC)cc3s2)CC1	-10	3	0	-11	19*	1	10	21
O=C(N/N=C/c1ccccc1Br)c1cccc(S(=O)(=O)N2CCOCC2)c1	-3	2	-1	1	-1	0	x	x
CC(=O)c1cccc(OCC(=O)N2CCN(c3ccc(C(F)(F)F)cn3)CC2)c1	-19	6	4	16	22*	-3	19*	6
COc1ccc(S(=O)(=O)N(C)C[C@H]2Oc3ccc(NC(=O)Nc4ccc5c(c4)OCO5)cc3C(=O)N([C@H](C)CO)C[C@@H]2C)cc1	-4	9	0	5	5	-6	x	x
O=C(Nc1ccc(Nc2ccccc2)cc1)c1ccc(Cl)cc1	-3	-3	0	6	7	-1	x	x
CC(C)N1CCc2c(sc(NC(=S)NC(=O)c3ccccc3)c2C#N)C1	-13	-23	55*	-31	19*	7	11	10
CCOC(=O)/C(C#N)=C(C)/C=C1\Sc2ccccc2N1CC	-64	-2	122*	-156	44*	169*	78*	36*
CCC/C(C#Cc1ccc(N(C)C)cc1)=C1/c2ccccc2C(=O)N1c1ccccc1	-8	-60	79*	-36	22*	114*	16	26*
SMILES	IDE cell activ	Cardiac RTF inh	CRFBP-R2 agonist	CRFBP-R2 block	IDE inh	cardiac RTF act	IDE inh confirm	HEK293 tox	others
COc1ccc(C(=O)Nc2cccc(-c3ccc4nncn4n3)c2)cc1OC	7	8	-1	6	4	-6	x	x
O=c1oc2c(CN3CCN(CCO)CC3)c(O)ccc2cc1-c1ccccn1	4	1	71*	-15	4	-1	x	x
CC(=O)NC1=NN(C(C)=O)C(C)(c2ccc(Br)cc2)S1 (centres undefined)	4	-2	4	-14	2	3	x	x
COc1ccc(-c2csc3nc[nH]c(=O)c23)cc1OC	2	-4	0	1	-6	4	x	x
O=C(CSc1nnc(-c2ccc(Br)cc2)o1)N1CCN(C(=O)c2ccco2)CC1	-15	-4	1	5	17*	-1	9	6
COC(=O)c1ccc2c(c1)C(=O)/C(=C/c1ccc(O)cc1)O2	-106	-2	77*	-81	55*	5	86*	21
COc1cc(NC(=S)NC(=O)CCc2ccccc2)cc(OC)c1	3	-1	2	-21	-5	0	x	x
COc1ccc(NC(=O)COC(=O)CO/N=C(\C)c2ccc3c(c2)OCO3)cc1S(N)(=O)=O	2	-3	-1	9	1	2	x	x
CC(C)=CCC/C(C)=C/Cc1c(O)ccc(C(=O)/C=C/c2ccc(O)cc2)c1O	0	-8	2	-15	0	19	x	x
Cc1cccc2[nH]c3c(N4CCC5(CC4)OCCO5)ncnc3c12	-5	-5	49	-8	3	2	x	x
CCc1ccc(NC(=O)CSc2nnc(-c3ccccn3)n2C)cc1	-9	-4	-2	4	15	4	x	x
O=C(Cc1ccccc1)Nn1c(O)c(/C=C2\C=Nc3ccccc32)sc1=S	-63	-76	67*	-119	62*	58*	43*	11
COc1ccc(C(C)=O)cc1CN1C(=O)NC(c2ccccc2)(c2ccccc2)C1=O	4	-2	3	-17	0	-2	x	x
